Screening results deposited in PubChem BioAssay by National Center for Advancing Translational Sciences (NCATS).
Pf Dd2 inh = blocks in vitro growth of P. falciparum Dd2 | P. falciparum Dd2 growth, SYBR Green, 72 h | actives 4.3% (n = 120,000) | Potency, µM (top dose mostly 28.9 µM), for inactives: at the top dose activity, negative = inhibition, hits mostly inhibitors | AID 1347417; active = well fitted inhibition curve with a large enough effect;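 also: plate controls were DMSO vehicle for no effect and reference drug for full effect; nearly all actives have a fitted effect of over 65% in size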
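Readout: SYBR Green fluorescence, 485 nm excitation, 535 nm emission, after ~16 h lysis at 37C. Before that, Dd2-infected red cells (2.5% hematocrit) grew 72 h with compound, 29 uM top final concentration.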
Active calls of the source: *; i = inactive; [ ] = another dose, or the depositor's remark. This is one part of a sample in which hits are shown more often than they occur. Potency is read from the fitted curve at half-maximal effect.

SMILES	Pf Dd2 inh
Cc1ccccc1Nc1c(-c2c[nH]c3ccccc23)nc2cccc(C)n12	19.8%
CCOC(=O)C1(Cc2ccccc2Cl)CCN(Cc2cccc3c2OCO3)CC1	8.91µM*
COCCN(Cc1cnn(-c2ccccc2C)c1)CC1CC1	7.08µM*
NCC(=O)N1CCC2(CC1)CN(C(=O)Cc1cccc(Cl)c1)CCO2	9.7%
COc1cccc(C(=O)N2CCN(c3cc(C(F)(F)F)ncn3)CC2)c1OC	-15.9%
CCOc1cc(=O)n2c(c1C(=O)Nc1ccccc1)CCCCC2	21.8%
Cc1ccc(NC(=O)N2CCCC(c3noc(COc4ccccc4F)n3)C2)c(C)c1 (configuration not stated)	-15.4%
Cc1ccc(C)c2sc(N3CCN(C(=O)c4ccco4)CC3)nc12	8.7%
Cc1cnc(C(=O)N[C@@H]2CCC[C@@H]2C(=O)NCCC2=CCCCC2)cn1	-9.2%
Nc1nc(C2CC(O)C2)cc(N2CCCN(C(=O)c3ccoc3)CC2)n1 (configuration not stated)	6.4%
Cc1cnc(CC2CCN(C(=O)Nc3ccccc3)C2)n1CC1CC1 (configuration not stated)	i
CC(C)C[C@@H]1N[C@H](C(=O)NC2CCC2)Cc2cn(Cc3ccccn3)c3cccc1c23	11.2µM*
C=Cc1ccc(Cn2c(C(=O)O)c(CNC3CCCCC3)c3ccc(OC)cc32)cc1	11.2µM*
CN(C)C(=O)c1c[nH]c2cccnc12	14.5%[44.1 µM]
O=C(Cc1cccc(F)c1)N1CC(c2nnc(-c3ccncc3)o2)C2(CCOCC2)C1 (configuration not stated)	-0.5%
COc1ccc(C(=O)Nc2ccc(-c3nnc4n3CCCC4)cc2)cn1	7.08µM*
Cc1nc(N2CCCC2)c2c(C(=O)N3CCN(c4ccc(F)cc4)CC3)c(C)oc2n1	-9.4%
COc1ccc(OC2CN([S+](=O)([O-])c3cccs3)C2)cc1	-3.2%
CCC1(N2CCN(C(=O)c3ccc(N(C)C)cc3)CC2)CCN(C(=O)NC)C1 (configuration not stated)	-17.5%
CCCS(=O)(=O)N1CCC(Cn2c(C)cnc2C2CC2)CC1	-13.3%
CCc1cc(N2CCC3(CCCN(C)C3=O)C2)nc(N2CCCC2)n1 (configuration not stated)	-29.3%
CCOC(=O)C1CCCN(S(=O)(=O)c2cc(Br)cc3c2N(C(=O)CC)CC3)C1 (configuration not stated)	3.55µM*
O=c1c2[nH]c3ccccc3c2nc(SCc2ccccc2F)n1-c1ccc(F)cc1	33.2%
CCC1=C(C(=O)OC)C(c2ccccc2C)N2C(CC(=O)N3CCCC3)=CSC2=N1 (configuration not stated)	-10.8%
Cc1ccccc1Cn1c(CN2CCCC(C)C2)nc2c1c(=O)n(C)c(=O)n2C (configuration not stated)	9.2%
SMILES	Pf Dd2 inh
Cc1cccc(NC(=O)Cn2nc3n(c2=O)CCCCC3)c1C	253.8%
COc1cc(-c2nc3nc[nH]n3c2Nc2ccc(C(C)C)cc2)ccc1O	i
Cc1ccc(NC(=O)Cn2c(-c3ccc(F)cc3)nc(C)c(CCO)c2=O)cc1	-4.9%
COc1ccc(OC2CCN(C(=O)C3CC3)CC2)c(C(=O)N2CCCCO2)c1	-21.8%
CNc1nccc(N2CCC(CC(=O)NCCCOC(C)C)CC2)n1	i
CCCNC(=O)[C@@H]1Cc2c[nH]c3cccc(c23)[C@H](CC(C)C)N1	i
CCCC(=O)N1CCC2(CC1)NCCc1c2[nH]c2ccc(OC)cc12	-7.7%
COc1ccc(-c2ccccc2NC(=O)C2CCCN2S(C)(=O)=O)cc1 (configuration not stated)	-6.1%
COc1ccc(CN2CCOC[C@H]2c2ncc(-c3ccc(C)cc3)[nH]2)cc1	-0.5%[44.1 µM]
Cc1oc2ccc(O)c(CN(C)Cc3ccccc3)c2c1C(=O)Nc1ccccc1	1.12µM*
O=C(NC1CC1)c1ccc2c(c1)OCCN(c1cccc(OC(F)(F)F)c1)C2	3.55µM*
Cc1cc(Cl)ccc1NC(=O)C1CN(S(C)(=O)=O)CC12CCCCC2 (configuration not stated)	-19.2%
CN(C(=O)Cn1nc2n(c1=O)CCCCC2)C1CCCCC1	29.1%
O=C(C1CCOCC1)N1CCC(Oc2ccccc2-c2nc(-c3ccccc3)no2)C1 (configuration not stated)	i
CC1=C(c2ccc(Cl)cc2)S(=O)(=O)N=C1N1CCN(c2cccc(C)c2C)CC1	-13.8%
COc1ccccc1NC(=O)Cn1c(SCC(=O)Nc2ccc(F)cc2)nc2ccccc21	i
CCc1cc(C(=O)N[C@@H]2COCC[C@@H]2OCc2ccccc2)cc(=O)[nH]1	-1.6%
COc1ccc(C(=O)N2C[C@@H](COc3ccccc3)[C@H](C(N)=O)C2)cn1	1.7%
CC(=O)NC1(C)CN(Cc2ccc(-c3ccc(Oc4ccccc4)cc3)s2)C1	3.98µM*
CN1C(=O)CS(=O)(=O)C12CCN(C(=O)COc1ccc(F)cc1)CC2	-1.0%
Cc1ccc(C(=O)N2CCN(C(=O)c3nnn4c3COC(c3ccc(Cl)cc3)C4)CC2)c(C)c1 (configuration not stated)	-1.8%
COc1ccc(-c2cn3c(n2)sc2cc(C(=O)NCc4ccccc4OC)ccc23)cc1	-22.6%
CC(=O)N1CCC([C@@H]2CN(C(=O)COc3ccccc3)C[C@H]2CO)CC1	i
CC(=O)c1ccc(NC(=O)N[C@H]2CO[C@H]3[C@@H]2OC[C@H]3OC(=O)NC2CCCCC2)cc1	-17.5%[44.1 µM]
